Screening data from PubChem.
Compounds with a hit are over-represented: about 2.5% of the library has one in this group of screens.
MEKK2wt PB1 HTS – modulators of MEK5 binding to wildtype MEKK2, primary screen, biochemical, multiplex bead flow cytometry, Alexa488-MEK5; 290,000 tested, 1.1% active; AID 1531, 2009; binding response (% of control), % at 10 µM; Alexa488-MEK5 binding to MEKK2 WT; actives lie on both sides; in the data active means binding response below about 67% or above about 130%
UBC13 polyUb – UBC13 polyubiquitin chain formation inhibitors, primary screen, biochemical, TR-FRET, uHTS; Ubiquitin-conjugating enzyme E2 N (Homo sapiens), P61088; inhibition, % at 20 µM; 330,000 tested, 0.47% active; AID 485273, 2010; in the data active means inhibition above about 45%, passing the limit was not always enough
MEKK3 PB1 HTS – modulators of MEKK3-MEK5 PB1 binding, primary screen, biochemical, wildtype MEKK3, multiplex bead flow cytometry, Alexa488-MEK5 | AID 1529, 2009 | binding response (% of control), % at 10 µM | 290,000 tested, 1.4% active | bead-based flow cytometry, Alexa488-MEK5 binding to MEKK3; actives lie on both sides; 0 = blocked by unlabeled MEK5, 100 = vehicle | Mitogen-activated protein kinase kinase kinase 3 (Homo sapiens), Q99759;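 active means binding response more than 3 SD above or below the average of its plate-row segment, actives on both sides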;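 further: Alexa488 bead fluorescence after subtracting the streptavidin-only scavenger bead signal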
Target sequence (Q99759 whole entry, looked up): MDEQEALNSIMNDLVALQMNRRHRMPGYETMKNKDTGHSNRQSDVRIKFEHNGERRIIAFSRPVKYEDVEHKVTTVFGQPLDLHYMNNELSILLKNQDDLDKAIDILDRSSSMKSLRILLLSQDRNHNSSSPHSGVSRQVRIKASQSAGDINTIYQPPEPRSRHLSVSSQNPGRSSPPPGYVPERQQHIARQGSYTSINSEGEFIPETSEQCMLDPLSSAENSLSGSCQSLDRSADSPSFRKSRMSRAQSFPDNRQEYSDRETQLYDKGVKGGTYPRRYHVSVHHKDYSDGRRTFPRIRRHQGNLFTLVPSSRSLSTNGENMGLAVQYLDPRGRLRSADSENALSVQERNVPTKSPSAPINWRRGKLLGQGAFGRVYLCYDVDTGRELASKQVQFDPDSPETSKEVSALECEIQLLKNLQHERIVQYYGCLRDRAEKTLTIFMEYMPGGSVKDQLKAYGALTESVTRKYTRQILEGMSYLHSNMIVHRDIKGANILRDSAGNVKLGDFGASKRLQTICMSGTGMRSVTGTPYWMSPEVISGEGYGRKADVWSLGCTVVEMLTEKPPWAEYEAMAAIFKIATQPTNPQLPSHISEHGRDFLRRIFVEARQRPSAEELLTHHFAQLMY
MEKK2mut PB1 HTS – MEK5 binding signal on mutant MEKK2 PB1, primary screen, biochemical, multiplex bead flow cytometry, Alexa488-MEK5; Alexa488-MEK5 binding to MEKK2 mutant; percent response, % at 10 µM; 290,000 tested, 0.35% active; AID 1530, 2009; in the data active means percent response above about 24%, passing the limit was not always enough
Rce1 inh – yeast Rce1p protease inhibitors, primary screen, biochemical, fluorescence, cell-free homogeneous. AID 2563, 2010. calls only. CAAX prenyl protease 2 (Saccharomyces cerevisiae (strain ATCC 204508 / S288c)), Q03530. yeast membranes, quenched prenylated peptide cleavage fluorescence. 290,000 tested, 0.27% active;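 active means fall in fluorescence gain of 50% or more versus controls, with final raw signal at or below 3038400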;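 further: plate controls were neutral control wells for no effect and wells lacking membranes for full effect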
MEKK2wt confirm – modulators of MEK5 binding to wildtype MEKK2, confirmation, biochemical, single concentration, multiplex bead flow cytometry. AID 1892, 2009. 5,900 tested, 2.4% active. Alexa488-MEK5 binding to MEKK2 WT; actives lie on both sides. binding response (% of control), % at 10 µM. shares compounds with MEKK3 PB1 HTS; in the data active means binding response below about 16% or above about 210%; inactive means in between
MEKK2mut confirm – mutant MEKK2 PB1-MEK5 binding signal retest – biochemical, single concentration, multiplex bead flow cytometry, confirmation. shares compounds with MEKK3 PB1 HTS. Alexa488-MEK5 binding to MEKK2 mutant. percent response, % at 10 µM. 5,900 tested, 2% active. AID 1893, 2009; in the data active means percent response mostly above about 71%, no sharp cut-off; inactive means mostly below about 38%;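 further: higher means compound restores mutant binding toward wildtype level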
MEKK3-MEK5 inh – MEKK3 wild-type PB1 binding to MEK5, inhibitors, confirmation, biochemical, bead multiplex flow cytometry, single concentration, wildtype. shares compounds with MEKK3 PB1 HTS. Alexa488-MEK5 binding to MEKK3; stronger effect = lower value. binding response (% of control), % at 10 µM. 5,900 tested, 1.8% active;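 active means binding response below 72% of control, or above a set upper limit, though filed actives all read lower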;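 further: 100% = DMSO only wells and 0% = binding blocked by excess unlabeled MEK5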
Starred values were filed as active, the others as inactive; i = inactive; ? = inconclusive; nt = not tested or not shown; [ ] = remark or other dose.

SMILES | MEKK2wt PB1 HTS | UBC13 polyUb | MEKK3 PB1 HTS | MEKK2mut PB1 HTS | Rce1 inh | MEKK2wt confirm | MEKK2mut confirm | MEKK3-MEK5 inh
CCCCNC(=S)NNC(=O)c1sccc1C | 102 | -6 | 101 | 4 | i | nt | nt | nt
C[C@@H]1NC(=O)c2cc([N+](=O)[O-])cc(I)c2NCCCC[C@@H](C(N)=O)NC(=O)[C@H](CCC(=O)O)NC1=O | 101 | -13 | 104 | 5 | nt | nt | nt | nt
Cc1cccc(C(=O)N2CCN(c3ncnc4c3cnn4-c3ccccc3)CC2)c1 | 100 | 4 | 106 | 24* | i | 97 | -2 | 100
CC(/C=C/c1ccccc1)=N/NC(=O)C(O)c1ccccc1 (configuration not stated) | 112 | -11 | 156* | 1 | i | 101 | 1 | 101
COc1ccc(NC(=O)C2CCN(c3nc(C)cc(C)n3)CC2)cc1 | 2.0*[inhibitor] | 0 | 2.0*[inhibitor] | -1 | i | 102 | -4 | 99
N#Cc1cccc(NCC(=O)Nc2ccc3c(c2)OCCO3)c1 | 105 | 0 | 103 | 0 | i | nt | nt | nt
COc1ccc(NC(=O)C2CCC(CNS(=O)(=O)c3cccs3)CC2)cc1 (configuration not stated) | 7.0*[inhibitor] | 3 | 5.0*[inhibitor] | -45 | i | 101 | -3 | 99
Cc1ccc(SCCNC(=O)/C=C/c2ccc([N+](=O)[O-])cc2)cc1 | 1.0*[inhibitor] | 1 | 0.0*[inhibitor] | -7 | i | 99 | 3 | 102
Cc1ccc(Nc2ncc3c(n2)CC(C)(C)CC3=O)cc1 | 103 | 1 | 102 | 4 | i | nt | nt | nt
CS(=O)(=O)N(CC(=O)O)c1ccc(C23CC4CC(CC(C4)C2)C3)cc1 | 107 | 0 | 110 | 1 | i | nt | nt | nt
C#CCOCCOCCOCCNc1nc(N2CCN(C(=O)[C@H]([C@@H](C)CC)n3cc([C@@H](N)Cc4ccc(O)cc4)nn3)CC2)nc(N2CCN(C(=O)[C@H](CCCCN)n3cc([C@@H](N)CC(C)C)nn3)CC2)n1 | 221* | 97* | 113 | 79* | i | 183 | 110* | 108
NC(=O)c1cc[n+](CC(=O)c2ccc(NC(=O)c3ccccc3)cc2)cc1 | 105 | 3 | 110 | 5 | nt | nt | nt | nt
CCC(C(=O)N1CCOCC1)n1c2ccccc2c2nc(=O)cc(C)n21 (configuration not stated) | 108 | 3 | 102 | 2 | i | nt | nt | nt
Clc1ccc2nc(N3CCNCC3)nc(-c3ccccc3)c2c1 | 152* | ? | 103 | 32 | i | 108 | 0 | 102
CC(C)c1ccc(/C=C/C(=O)Nc2ccc(CN3CCOCC3)cc2)cc1 | 95 | 17 | 93 | -17 | i | nt | nt | nt
CCOc1ncccc1C(=O)N1CCCSC1=Nc1ccc(C(C)=O)cc1 | 84 | -18 | 74 | -9 | i | nt | nt | nt
Cc1ccc(NC(=O)COc2nsnc2N2CCOCC2)cc1Cl | 93 | 6 | 94 | -4 | i | nt | nt | nt
S=C1NC[C@H](c2ccccc2)N1CCCCC1CCCCC1 | 85 | 8 | 92 | 1 | i | nt | nt | nt
CCC1=NN(C(=O)c2cccnc2)C(O)(C(F)(F)F)C1 (configuration not stated) | 99 | 4 | 103 | -2 | i | nt | nt | nt
CC(C)CC(N)C(=O)OCc1ccc([N+](=O)[O-])cc1 (configuration not stated) | 96 | 2 | 97 | -11 | i | nt | nt | nt
CCN(CC)c1ccc(O)c(C=Nc2ccc(C)c(C)c2)c1 | 64 | -1 | 86 | -21 | i | nt | nt | nt
CCC(C)NC(=S)N1CCN(C)CC1 (configuration not stated) | 97 | 0 | 101 | 0 | i | nt | nt | nt
COc1ccccc1CCC(=O)OCC(=O)Nc1ccc(C(N)=O)cc1 | 97 | -9 | 101 | -1 | i | nt | nt | nt
O=C(c1ccco1)N1CCN(Cc2cc(=O)c(OCc3ccc(F)cc3)co2)CC1 | nt | -4 | nt | nt | i | nt | nt | nt
CC(=O)c1c(C)[nH]c(C(=O)NCCc2c[nH]c3ccccc23)c1C | 100 | -1 | 103 | 5 | i | nt | nt | nt
SMILES | MEKK2wt PB1 HTS | UBC13 polyUb | MEKK3 PB1 HTS | MEKK2mut PB1 HTS | Rce1 inh | MEKK2wt confirm | MEKK2mut confirm | MEKK3-MEK5 inh
COCCCN1C(=O)C(=O)/C(=C(/O)c2ccc(OC)cc2)C12C(=O)N(C)c1ccccc12 (configuration not stated) | -3.0*[inhibitor] | -11 | 1.0*[inhibitor] | 2 | i | 104 | 4 | 101
O=[N+]([O-])c1ccc(C[n+]2cccc3c4ccccc4ccc32)cc1 | 8.0*[inhibitor] | 5 | 99 | 20 | i | 109 | 9 | 99
Nc1c(N(CCO)C(=O)COc2ccc(Cl)cc2)c(=O)[nH]c(=O)n1Cc1ccccc1 | 98 | 5 | 131* | -1 | i | 98 | 9 | 101
O=C(Nc1ccc(F)cc1)Nc1ccc(Oc2ncnc3cc(Cl)ccc23)nc1 | 75 | -5 | 69*[inhibitor] | -33 | i | 104 | 2 | 102
CCc1ccc(NC(=O)CSc2nc3ccccc3c(=O)n2CCCC(=O)NCCCN2CCOCC2)cc1 | 117 | 17 | 104 | 13 | i | nt | nt | nt
Cc1cnc(C(=O)Nc2nccs2)cn1 | 2.0*[inhibitor] | -4 | 2.0*[inhibitor] | -19 | i | 108 | 6 | 111
CC(=O)Nc1ccc(Nc2cc(N3CCOCC3)c3nonc3c2[N+](=O)[O-])cc1 | 49 | -28 | 45*[inhibitor] | -17 | i | 101 | -1 | 103
O=C1C=C(c2ccc3cc[nH]c3c2)C[C@@H](c2ccc3c(c2)OCO3)C1 | nt | -11 | nt | nt | nt | nt | nt | nt
CCOC(=O)C1=C(CBr)NC(=O)NC1C (configuration not stated) | 96 | -3 | 100 | -2 | i | nt | nt | nt
